# Results published in PubChem BioAssay AID540333 (Southern Research Specialized Biocontainment Screening …, 2011).
# Hit rate of the full screen: of about 10,000 compounds, about 320 (3.2%) were called active. Cut-off read from the data, not from the text of the source: active = CPE inhibition mostly above about 9.1% (no sharp cut-off); inactive = mostly below about 7.2%. This excerpt belongs to a sample that is enriched for actives.
# Test: Dengue virus cytopathic effect inhibitors, cell-based, CPE readout, HTS (AID 540333)
# Settings: Dengue virus CPE inhibition in host cells, at 20 µM; hits give high values
row,SMILES,CPE inhibition
1,O=C(CSc1nnc(CNC(=O)C23CC4CC(CC(C4)C2)C3)n1-c1ccccc1)Nc1ccc(F)cc1,6.17% (inactive)
2,CCCCN(C)C(=S)Nc1ccc(Oc2ccccc2)cc1,3.21% (inactive)
3,O=C(N/N=C/c1ccc(Sc2nc3ccccc3[nH]2)o1)c1ccncc1,1.17% (inactive)
4,CC(NS(=O)(=O)c1ccc2c(c1)OCCCO2)C(=O)O (stereo not drawn),0.55% (inactive)
5,CCOC(=O)CCCNC(=O)COC(=O)[C@@H]1CCCN1S(=O)(=O)c1ccc(Cl)cc1,inactive
6,CCCCn1[nH]c(-c2ccccc2)cc1=O,inactive
7,CCOc1ccc(C(=O)Nc2cc(-c3nc4ccccc4[nH]3)ccc2Cl)cc1[N+](=O)[O-],inactive
8,c1nc(N2CCC3(CC2)OCCO3)c2[nH]cnc2n1,inactive
9,CCN1C(=O)[C@@H]2[C@@H](c3ccc(-c4ccc(OC)cc4)cc3)N3CCC[C@@]3(C(=O)OC)[C@@H]2C1=O,0.355% (inactive)
10,CCCOP(=O)(c1ccc(N(C)C)cc1)C(Nc1ccccc1)c1ccc(N(C)C)cc1 (stereo not drawn),0.64% (inactive)
11,CCOC(=O)C(=CNc1ccc(NC2=NCC(C)S2)cc1)C(=O)OCC (stereo not drawn),10.9% (active)
12,S=c1[nH]nc(COc2ccccc2)n1/N=C/c1cccs1,inactive
13,O=C(Cc1ccccc1)Nc1cc(Cl)ccc1Sc1ccccc1,0.52% (inactive)
14,CCOC(=O)C(C)(C)N(Cc1ccccc1C)S(=O)(=O)c1ccc(Cl)c([N+](=O)[O-])c1,7.12% (inactive)
15,Cc1ccc(-n2[nH]c3c4c(ccc3c2=O)C(=O)c2ccccc2C4=O)cc1,17% (active)
16,Cc1cc(O)c(C2=Nc3ccccc3SC(c3ccc(Cl)cc3)C2)c(=O)o1 (stereo not drawn),5.1% (inactive)
17,C=CCc1ccc(OCCOc2cccc3cccnc23)c(OC)c1,1.16% (inactive)
18,Fc1cccc2sc(Nc3nc4ccccc4s3)nc12,0.65% (inactive)
19,Cc1cccc(/C(N)=N/OC(=O)c2ccc3c(c2)OCO3)c1,0.195% (inactive)
20,O=C1CC(c2ccc(Cl)cc2)SC(N(c2ccccc2)c2ccccc2)=N1 (stereo not drawn),23.9% (active)

row,SMILES,CPE inhibition
1,CCCCNC(=O)c1onc(CSc2ccccn2)c1C(=O)NCCCC,1.85% (inactive)
2,Cc1cc(NC(=O)CCc2ccccc2)c([N+](=O)[O-])cc1C,inactive
3,COc1cccc(NCc2ccc([N+](=O)[O-])s2)c1,inactive
4,Cc1ccc(S(=O)(=O)c2c(C(=O)c3ccccc3)cnc3cc4c(cc23)OCCO4)cc1,13.2% (active)
5,Oc1c(C=C2N=c3ccccc3=N2)sc(=S)n1C1CCCC1,0.885% (inactive)
6,COC(=O)c1ccc(C(=O)NC(=S)Nc2nc3c(s2)CCCC3)cc1,0.85% (inactive)
7,Cc1ccc(-c2nc3ccccc3c(=O)n2NC(=O)COc2ccccc2)cc1,0.37% (inactive)
8,CCCNC(=S)N1CCN(C(c2ccccc2)c2ccccc2)CC1,9.31% (inactive)
9,COc1ccc(N(CC(=O)Nc2cccc([N+](=O)[O-])c2C)S(C)(=O)=O)cc1OC,inactive
10,CCOC(=O)CN1C(=O)S/C(=C/c2ccc3c(c2)n(C)c(=O)n3C)C1=O,0.01% (inactive)
11,COc1cccc(C2C(C#N)=C(N)Oc3cc(N)ccc32)c1OC (stereo not drawn),inactive
12,COc1cc(C(=O)NC(=S)NC(C)C)cc(OC)c1OC,inactive
13,CCOC(=O)[C@@H]1[C@H]2COc3cc(OC)ccc3[C@@H]2N2C(=O)N(c3ccccc3)C(=O)[C@]12C,0.065% (inactive)
14,CCN(C(=O)COC(=O)c1cc(NS(=O)(=O)c2ccc(Cl)c([N+](=O)[O-])c2)ccc1O)C1CCCCC1,17.4% (active)
15,CCCCn1c(O)c(N=NC(=O)c2ccco2)c2ccccc21,inactive
16,O=C(C[n+]1cc(-c2ccc(Cl)cc2)n2c1CCC2)N1c2ccccc2Sc2ccccc21,2.13% (inactive)
17,CCOC(=O)c1c(C)[nH]c(C2=NNC(=Nc3ccc(OCC)cc3)SC2)c1C,13.2% (active)
18,O=C(NNS(=O)(=O)c1ccc(Cl)cc1)c1ccc(S(=O)(=O)N2CCCCC2)cc1,inactive
19,O=C(NC(=S)N1CCN(c2ccc(F)cc2)CC1)C12CC3CC(CC(C3)C1)C2,0.245% (inactive)
20,CC(CCc1ccccc1)N1CCN(Cc2ccccc2)CC1 (stereo not drawn),inactive

row,SMILES,CPE inhibition
1,CC1(C)C=C(c2ccc(C=O)s2)CC(C)(C)N1C=O,0.13% (inactive)
2,Fc1ccc2nc(Nc3nc4cc5c(cc4s3)OCCO5)sc2c1,9.35% (active)
3,COc1ccc([C@@H]2[C@@H]3C(=O)N(C(C)(C)C)C(=O)[C@@H]3[C@]3(Cc4ccccc4)C(=O)N(c4ccc(OC)cc4)C(=O)N23)cc1,0.525% (inactive)
4,CCOC(=O)N1CCN(C(=O)c2ccc(-n3c(C)ccc3C)cc2)CC1,0.68% (inactive)
5,CCC[C@@H](NS(=O)(=O)c1ccc(C)cc1)C(=O)Oc1ccc2c3c(c(=O)oc2c1)CCC3,inactive
6,Cc1ccc(S(=O)(=O)c2nnn3c2nc(Nc2cccc(C)c2)c2ccccc23)cc1,inactive
7,N=C(N)SCc1nc2ccccc2c(=O)n1-c1ccccc1,inactive
8,Cc1ccc(NC(=O)CNc2ccc(Cl)c(Cl)c2)cc1S(=O)(=O)N(C)C,20.7% (active)
9,CCOC(=O)c1c(NC(=O)CSC(=S)N2CCOCC2)sc(C)c1C,0.065% (inactive)
10,Cc1cc(C(=O)NCC(=O)OCC(=O)N(C2CCCCC2)C2CCCCC2)ccc1[N+](=O)[O-],inactive
11,COc1cccc(SCc2noc(C(=O)NCCN(C)C)c2C(=O)NCCN(C)C)c1,0.54% (inactive)
12,COc1ccccc1-c1coc2cc(OCC(=O)OCc3ccccc3)ccc2c1=O,inactive
13,Cc1ccc([N+](=O)[O-])cc1S(=O)(=O)N(C(=O)c1ccncc1)c1ccc2oc3c(c2c1)CCCC3,21.1% (active)
14,CCOC(=O)C1=NNC2(c3ccc(Cl)cc3)C(=O)N(c3ccc(C)cc3)C(=O)C12 (stereo not drawn),inactive
15,CCCOC(=O)c1ccc(NC(=O)C(CC)CC)cc1,inactive
16,COc1cc2c(cc1OC)C(C)N(C(=O)c1ccc(Br)o1)CC2 (stereo not drawn),inactive
17,Cc1cc(C)c(S(=O)(=O)Nc2ccccc2-c2ccccc2)c(C)c1,20.4% (active)
18,O=C(COC(=O)C1(c2ccccc2F)CCCC1)Nc1ncc(C(F)(F)F)cc1Cl,0.45% (inactive)
